Bioassay records from PubChem BioAssay.
An excerpt weighted towards active compounds, which were near 0.89% of everything screened.
MEP2-GFP yeast – modulators of MEP2-GFP levels in yeast, primary screen, S. cerevisiae, multiplex flow cytometry, MLPCN library; S. cerevisiae MEP2-GFP strain, 3 h; 100% = DMSO control level; GFP response vs DMSO, % at 10 µM; 330,000 tested, 0.51% active; AID 2016, 2009;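 active = GFP response versus DMSO above a set limit, roughly screen mean plus 3 SD, cut at about 180% in these data; inconclusive = fewer than 70 cells counted for a yeast strain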;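 also: median GFP fluorescence of the barcode-gated MEP2-GFP cells per well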
LAP4-GFP MLPCN – modulators of LAP4-GFP expression in yeast, primary screen, S. cerevisiae, multiplex flow cytometry, MLPCN library; 3 h; median GFP as percent of DMSO wells; GFP response vs DMSO, % at 10 µM; 320,000 tested, 0.34% active;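 active = GFP response vs DMSO above a set limit, about the screen mean plus 3 SD, cut at about 150% in these data; inconclusive = under 70 cell events counted for the yeast strain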
RPL19A-GFP yeast – RPL19A-GFP expression modulators in yeast, primary screen, cell-based, S. cerevisiae, multiplex flow cytometry, MLPCN; percent response vs DMSO, % at 10 µM; 330,000 tested, 0.3% active; S. cerevisiae RPL19A-GFP strain, 3 h; active compounds read low; AID 2025, 2009;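 active = percent response vs DMSO below 50%; inconclusive = fewer than 70 events counted for the yeast strain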;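 also: median channel GFP fluorescence of the barcoded RPL19A-GFP strain; ratio of sample median GFP to plate DMSO average so 100% = DMSO; lower means less RPL19A-GFP as with rapamycin TOR inhibition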
AGP1 TOR yeast – modulators of AGP1-GFP expression in yeast TOR pathway, primary screen, cell-based, multiplex flow cytometry, S. cerevisiae, MLPCN library. 3 h; GFP as percent of DMSO wells. GFP response vs DMSO, % at 10 µM. 320,000 tested, 0.02% active;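 active = GFP response relative to DMSO above a set limit, near screen average plus 3 SD, cut at about 150% in these data; inconclusive = fewer than 70 cells counted for the yeast strain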;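 also: median GFP channel fluorescence of the gated AGP1 strain per well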
CIT2 TOR yeast – modulators of CIT2-GFP expression in yeast, primary screen, S. cerevisiae, GFP fusion, multiplex flow cytometry, MLPCN library; S. cerevisiae CIT2-GFP strain, 3 h; 100 means same as DMSO wells; GFP response vs DMSO, % at 10 µM; 320,000 tested, 0.065% active; AID 2029, 2009;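 active = GFP response relative to DMSO above a set limit, near the screen mean plus 3 SD, cut at about 150% in these data; inconclusive = Fewer than 70 cells measured for a yeast strain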;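 also: ratio of well median GFP fluorescence to mean of DMSO wells on the plate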
The depositor's hits bear a star; ? = inconclusive; · = no result given; [ ] = remark or other dose.

SMILES	MEP2-GFP yeast	LAP4-GFP MLPCN	RPL19A-GFP yeast	AGP1 TOR yeast	CIT2 TOR yeast
Cc1ccc(S(=O)(=O)c2cc3c(=O)n4ccccc4nc3n(C3CCCC3)c2=N)cc1	291*[may fluoresce red and violet]	93	?	?	?
O=C(CCCNC(=O)c1ccc(Cl)cc1)Nc1ccccc1F	113	100	107	110	102
COc1ccc(/C=N/NC(=O)c2cc3c(ccc4ccccc43)o2)cc1OC	98	70	106	90	93
Cc1ccc(N(C(=O)CNC(=O)c2ccco2)C(C(=O)NC2CCCCC2)c2cccnc2)cc1C (stereo not given)	87	93	99	100	95
CC1=CN2C(=NC(=O)CC2(C)C(=O)N(CC(=O)NC2CCCC2)c2ccccc2C)C=C1 (stereo not given)	285*[may fluoresce violet]	91	36*[may fluoresce violet]	?	·
Cc1ccc(C2C(C#N)=C(N)Oc3cc(N)ccc32)cc1 (stereo not given)	104	92	103	96	102
O=C1Nc2ccccc2/C1=C/C(=O)c1cccs1	162	129	54	?	?
COc1ccccc1NC(=S)N1CCC(c2nc3cc(C)c(C)cc3[nH]2)CC1	300*[may fluoresce violet]	98	59	?	?
O=S(=O)(c1cc(Cl)ccc1Br)N1CCOCC1	103	103	99	101	96
O=C(NN=C1CCN(Cc2ccccc2)CC1)c1ccccc1O	100	99	104	101	105
CCc1ccc2c(c1)C1(C(=O)N2)N2CCCC2C(C(=O)c2ccc3ccccc3c2)C12C(=O)Nc1ccccc12 (stereo not given)	103	102	100	99	92
Cc1ccc(S(=O)(=O)N2CCC(C(=O)OCC(=O)N3CCc4ccccc43)CC2)cc1	296*[may fluoresce violet]	95	18*[may fluoresce violet]	25	?
Cc1ccc(-n2nnnc2SCC(=O)N2CC(=O)Nc3ccccc32)cc1	95	93	96	94	95
O=C1c2cccc3c(N4CCCCC4)ccc(c23)C(=O)N1c1ccccn1	108	105	102	96	101
COC(=O)c1nc(-c2ccccc2)n[nH]1	106	100	102	97	86
O=C(Nc1ccc(OC(=O)c2cccnc2)cc1)c1cccnc1	103	103	98	96	93
O=C(CCC(=O)N/N=C/c1cc(Cl)cc(Cl)c1O)NCc1ccccc1	364*[may fluoresce violet]	100	75	22	?
O=c1n(Cc2ccc(F)cc2)nc2n1-c1ccccc1SC2	199*[may fluoresce violet]	79	42*[may fluoresce violet]	?	?
O=C(NCCCN1CCCCC1)C1CCN(S(=O)(=O)N2CCC3(CC2)OCCO3)CC1	154	90	36*[may fluoresce violet]	?	?
CCOc1cc(S(=O)(=O)NCC2CCCO2)ccc1F (stereo not given)	103	89	104	111	114
O=C(COc1ccccc1[N+](=O)[O-])Nc1cccnc1	100	99	100	106	112
c1ccc(N2CCN(Cc3ccnc4ccccc34)CC2)cc1	100	98	102	·	108
CN1CCN(C(=O)CC2C(=O)NCCN2Cc2ccc(-c3ccccc3)cc2)CC1 (stereo not given)	259*	163*	81	110	109
CCCCC[C@H](O)/C=C/C1=C(CCCCCCC(=O)O)C(=O)CC1	107	95	105	99	91
O=C(NCC(c1ccc(F)cc1)N1CCOCC1)c1cc(F)c(F)c(F)c1F (stereo not given)	155	77	105	78	171*
SMILES	MEP2-GFP yeast	LAP4-GFP MLPCN	RPL19A-GFP yeast	AGP1 TOR yeast	CIT2 TOR yeast
S=C(Nc1cccnc1)N1CCc2ccccc21	111	104	105	106	110
O=C(Nc1ccccc1N1CCOCC1)c1ccc([N+](=O)[O-])o1	68	40	45*	22	52
C/C(=N/OC(=O)c1ccc(F)cc1)c1ccc(C)cc1	327*[may fluoresce violet]	100	53	29	?
CC1CC(NC(=O)c2cc3c(=O)n4ccccc4nc3n2C)CC(C)(C)C1 (stereo not given)	130	79	26*[may fluoresce violet]	?	?
CCOc1cc2[nH]c(=O)n(CCCCCC(=O)NCc3ccco3)c(=O)c2cc1OCC	190*[may fluoresce violet]	92	61	20	?
Cc1ccc(SCC(=O)OCC(=O)N(C)CC(=O)Nc2ccccc2Cl)cc1C	103	98	103	102	103
